# Where “and” joins values, the source holds several entries; their conditions need not be identical. Identical values can stand only once. Results filed as inconclusive are left out. Values without a mark were called inactive. Calls of active or inactive are those of the source. Calls come from the whole dose curve; as a rule, active = well fitted curve in the direction sought with a large enough effect; inconclusive = small, poorly fitted or top-dose-only effect, or another doubt; inactive = no such curve, though single readings can be large or run the other way.
# Experiment: qHTS Assay for Identifying Gametocytocidal Compounds (AID 743244);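 for max response: actives lower the fluorescent signal which means gametocytes are killed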
# Settings: P. falciparum 3D7 stage III-V gametocytes, alamarBlue, 72 h; max response: active compounds read low
# From the text: Malaria cases and deaths have dropped 50% in 29 countries since 2000 due to the combined effects of long-lasting insecticidal bednets, indoor residual spraying, and artemisinin-based combination therapies (ACTs). This success has raised hopes for malaria eradication and consequently stimulated interest in developing new reagents that block gametocyte transmission such as novel and safe gametocytocidal drugs. However, previous drug development efforts have focused primarily on the asexual parasites that cause symptoms, but not malaria transmission. Consequently, patients can remain infectious for weeks after the clearance of asexual parasites and clinical symptoms. To be transmitted from person to person via a mosquito, the parasites must switch from asexual to sexual development and produce male and female gametocytes. Malaria gametocytes consist of five stages (I, II, III, IV and V). The late stage gametocytes (III, IV and V) are difficult to be cultured in vitro and the long lifespan of mature gametocytes allows them being transmitted from host to mosquitoes unless they are completely eliminated by gametocytocidal agents. To identify gametocytocidal compounds which are capable of killing late stage P. falciparum gametocytes, a high throughput gametocyte viability assay was employed. This assay uses oxidoreduction indicator, alamarBlue, as a general measure of metabolic activity of gametocytes. Within live cells, the nonfluorescent resazurin is reduced to resorufin, a bright red fluorescence dye. Fluorescence decreases upon treatment of gametocytocidal compounds. P. falciparum gametocyte (3D7 strain) was used in this study.
# The 1536-well gametocycidal viability assay was based on the previous method of Tanaka et al. Stage III-V gametocytes were tested against three compound libraries, including 4265 compounds from NCGC pharmaceutical collection, 400 from Malaria Box library, and 550 from an internal collection of kinase inhibitors. Briefly, 2.5 ul/well incomplete medium was dispensed into each well of 1,536-well plates using the Multidrop Combi followed by 23 nl compound transferring using the NX-TR Pintool (WAKO Scientific Solutions, San Diego, CA). Then, 2.5 ul/well of gametocytes was dispensed with a seeding density of 20,000 cells/well using the Multidrop Combi. The assay plates were incubated for 72 h at 37C with 5% CO2. After addition of 5 ul/well of 2X AlamarBlue dye (Life Technologies, cat. no. DAL1100), the plates were incubated for 24 h at 37C with 5% CO2 and then were read in a fluorescence detection mode (Ex = 525 nm, Em = 598 nm) on a ViewLux plate reader (PerkinElmer).
# % is set by controls: 0 for no effect and ±100 for the full control effect; potency is the fitted concentration of half-maximal effect.
SMILES,max response,Potency
C[C@]12CC[C@@H]3c4ccc(O)cc4CC[C@H]3[C@@H]1CC[C@@H]2O,23.5% and 41.3%,–
CNCCC(Oc1ccccc1C)c1ccccc1 (stereo not given),9.68%,–
Cc1cc(N)c2cc(NC(=O)Nc3ccc4nc(C)cc(N)c4c3)ccc2n1,-2.17%,–
C=C1C[C@H]2[C@@H]3C=C(C)C4=CC(=O)CC[C@]4(C)[C@H]3CC[C@]2(C)[C@@]1(OC(C)=O)C(C)=O,18%,–
Cc1c(C(N)=O)cc([N+](=O)[O-])cc1[N+](=O)[O-],-0.173%,–
O=C1c2ccccc2C(=O)C1c1ccccc1,1.91%,–
COCc1c(C(C)C)nc(C(C)C)c(/C=C/[C@@H](O)C[C@@H](O)CC(=O)O)c1-c1ccc(F)cc1,-6.56%,–
NC[C@H]1O[C@H](O[C@H]2[C@H](O)[C@@H](O[C@H]3O[C@H](CO)[C@@H](O)[C@H](N)[C@H]3O)[C@H](N)C[C@@H]2N)[C@H](N)[C@@H](O)[C@@H]1O,-18.8% and 4.69%,–
CC[C@@H](CO)NCCN[C@@H](CC)CO,6.57%,–
COc1c(C)c2c(c(O)c1C/C=C(\C)CCC(=O)O)C(=O)OC2,31.6%,–
CC(=O)c1ccc2c(c1)N(CCCN1CCC(CCO)CC1)c1ccccc1S2,-4.88%,–
C/C=C/c1ccc(OC)cc1,16%,–
C/C=C(/C(=C/C)c1ccc(O)cc1)c1ccc(O)cc1,-1.19%,–
COc1cc(OC)cc(OC)c1,0.294%,–
C[C@H]1C[C@H]2[C@@H]3CCC4=CC(=O)C=C[C@]4(C)[C@@]3(Cl)[C@@H](O)C[C@]2(C)[C@@]1(O)C(=O)CO,3.92%,–
NCCCC[C@H](N[C@@H](CCc1ccccc1)C(=O)O)C(=O)N1CCC[C@H]1C(=O)O,-3.1%,–
CCCCCCCCCCCCCCCC[N+](C)(C)CCN(Cc1ccc(OC)cc1)c1ncccn1,–,7.08 µM (active)
CN(C)CCCOc1nn(Cc2ccccc2)c2ccccc12,10.4%,–
CCOC(=O)[C@H](CCc1ccccc1)N[C@@H](C)C(=O)N1Cc2ccccc2C[C@H]1C(=O)O,4.65%,–
Oc1ccc(Cl)cc1Sc1cc(Cl)ccc1O,6.07%,–

SMILES,max response,Potency
COc1ccc(CCN2CCC(Nc3nc4ccccc4n3Cc3ccc(F)cc3)CC2)cc1,–,3.16 µM (active)
CC(O)C(=O)O (stereo not given),-6.68%,–
COc1cccc(OC)c1C(=O)N[C@@H]1C(=O)N2[C@@H]1SC(C)(C)[C@@H]2C(=O)O,-0.927%,–
Oc1cc(O)c2c(c1)O[C@H](c1ccc(O)c(O)c1)[C@H](O)C2,2.48%,–
CC[C@H](C)C(=O)O[C@H]1CCC=C2C=C[C@H](C)[C@H](CC[C@@H]3C[C@@H](O)CC(=O)O3)[C@H]21,15.8% and 37.7%,–
CC(C)COC(=O)OCN1C(=O)CN(CCN2CC(=O)N(COC(=O)OCC(C)C)C(=O)C2)CC1=O,5.95% and 28.2%,–
O=c1c(-c2ccccc2)c1-c1ccccc1,–,3.98 µM (active)
CC(=O)[C@H]1CC[C@H]2[C@@H]3C[C@H](C)C4=CC(=O)CC[C@]4(C)[C@H]3[C@@H](O)C[C@]12C,9.78%,–
C=CCc1ccc(O)c(OC)c1,4.9%,–
CC(=O)OCC(=O)[C@@]1(O)CC[C@H]2[C@@H]3CCC4=CC(=O)C=C[C@]4(C)[C@H]3[C@@H](O)C[C@@]21C,-0.763%,–
O=C1OC(c2ccc(O)cc2)(c2ccc(O)cc2)c2ccccc21,7.07%,–
CCCC(=O)Nc1ccc(OCC(O)CNC(C)C)c(C(C)=O)c1 (stereo not given),19.2%,–
Nc1ccc(/C=C/c2ccc(N)cc2S(=O)(=O)O)c(S(=O)(=O)O)c1,1.42%,–
N[C@H](CO)C(=O)O,0.963% and 16.2%,–
CCOC(=O)COc1ccc2c(C)c(CCN(CC)CC)c(=O)oc2c1Cl,-0.591%,–
O=C(O)c1cc2cc(Cc3cccnc3)ccc2o1,2.09% and 51.2%,–
O=C1OC2(c3ccc(O)cc3Oc3cc(O)ccc32)c2ccccc21,-13.2% and 24.2%,–
CC1(C)OC[C@@H](COC(=O)CCc2ccc(OC[C@@H](O)CNCCNC(=O)N3CCOCC3)cc2)O1,-9.37% and -4.75%,–
COc1ccc(C2C(=O)c3ccccc3C2=O)cc1,5.04%,–
O=c1ccc2ccccc2o1,15.4%,–
